# Results: the supplement of paper PMC9023506
# Where a name gives a salt, the structure may show the parent alone.
# Tested on: Danio rerio larvae (5 dpf)
# Test: activity during period 15 (no stimuli), difference vs DMSO (percentage points (treated minus DMSO)); higher = more of the behaviour than the DMSO vehicle control
# Settings: 10 µM; exposure time: 3 h pre-incubation + 3 h imaging
# Procedure: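 5-dpf wild-type zebrafish larvae were imaged in 96-well plates. They were treated with 190 Tocris FDA-approved drugs at 10 µM (1 µl/ml DMSO) for 3 h before and 3 h during imaging at 28.5 °C, 48 larvae per drug. Automated image analysis gave % time moving and optomotor responses. Values are drug group mean minus DMSO vehicle mean (n=844), in percentage points, for 10 behaviours.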
row,SMILES,activity during period 15
1,CN/C(=N\CCSCc1nc[nH]c1C)NC#N [Cimetidine],-5.2
2,Cc1cc(C2CCCCC2)n(O)c(=O)c1 [Ciclopirox],10.7
3,Cc1c(-c2ccc(O)cc2)n(Cc2ccc(OCCN3CCCCCC3)cc2)c2ccc(O)cc12 [Bazedoxifene acetate],-15.7
4,CCCc1nc(C(C)(C)O)c(C(=O)O)n1Cc1ccc(-c2ccccc2-c2nnn[nH]2)cc1 [Olmesartan],4.45
5,CCCCCCCN(CC)CCCC(O)c1ccc(NS(C)(=O)=O)cc1 (stereo not given) [Ibutilide hemifumarate],-10
6,CC(C)c1nc(CN(C)C(=O)N[C@H](C(=O)N[C@@H](Cc2ccccc2)C[C@H](O)[C@H](Cc2ccccc2)NC(=O)OCc2cncs2)C(C)C)cs1 [Ritonavir],-8.67
7,CC/C(=C(\c1ccccc1)c1ccc(OCCN(C)C)cc1)c1ccccc1 [Tamoxifen citrate],20.1
8,C/C(O)=C(\C#N)C(=O)Nc1ccc(C(F)(F)F)cc1 [Teriflunomide],10.3
9,CN(C)CCc1c[nH]c2ccc(C[C@H]3COC(=O)N3)cc12 [Zolmitriptan],2.6
10,O=C(O[C@@H]1C[C@@H]2C[C@H]3C[C@H](C1)N2CC3=O)c1c[nH]c2ccccc12 [Dolasetron mesylate],-1.51
11,CC1CNc2c(cccc2S(=O)(=O)N[C@@H](CCCNC(=N)N)C(=O)N2CC[C@@H](C)C[C@@H]2C(=O)O)C1 (stereo not given in full) [Argatroban],-2.33
12,Nc1nc2c(ncn2COCCO)c(=O)[nH]1 [Acyclovir],-4.38
13,O=C1CCc2ccc(OCCCCN3CCN(c4cccc(Cl)c4Cl)CC3)cc2N1 [Aripiprazole],4.18
14,CC(C)(C(=O)O)c1ccc(C(O)CCCN2CCC(C(O)(c3ccccc3)c3ccccc3)CC2)cc1 (stereo not given) [Fexofenadine hydrochloride],1.68
15,NC(=O)N1c2ccccc2C=Cc2ccccc21 [Carbamazepine],-0.716
16,Nc1nc2[nH]cc(CCc3ccc(C(=O)N[C@@H](CCC(=O)O)C(=O)O)cc3)c2c(=O)[nH]1 [Pemetrexed],1.39
17,O=C(O)c1cc(/N=N/c2ccc(S(=O)(=O)Nc3ccccn3)cc2)ccc1O [Sulfasalazine],15.3
18,COc1c(C)c2c(c(O)c1C/C=C(\C)CCC(=O)O)C(=O)OC2 [Mycophenolic acid],9.46
19,CN(C)C(=N)NC(=N)N [Metformin hydrochloride],-4.35
20,CC[C@H]1OC(=O)[C@H](C)[C@@H](O[C@H]2C[C@@](C)(OC)[C@@H](O)[C@H](C)O2)[C@H](C)[C@@H](O[C@@H]2O[C@H](C)C[C@H](N(C)C)[C@H]2O)[C@](C)(O)C[C@@H](C)CN(C)[C@H](C)[C@@H](O)[C@]1(C)O [Azithromycin],-17.4

row,SMILES,activity during period 15
1,OCCN1C[C@H](O)[C@@H](O)[C@H](O)[C@H]1CO [Miglitol],-4.45
2,COc1ccc(Cl)cc1C(=O)NCCc1ccc(S(=O)(=O)NC(=O)NC2CCCCC2)cc1 [Glibenclamide],-4.16
3,Cc1ccsc1C(=CCCN1CCC[C@@H](C(=O)O)C1)c1sccc1C [Tiagabine hydrochloride],10.4
4,COc1ccc(-c2ccc3cc(C(=O)O)ccc3c2)cc1C12CC3CC(CC(C3)C1)C2 [Adapalene],-3.39
5,CC(c1cc2ccccc2s1)N(O)C(N)=O (stereo not given) [Zileuton],3.35
6,CC1=Nc2ccc(Cl)cc2S(=O)(=O)N1 [Diazoxide],2.35
7,Brc1c(NC2=NCCN2)ccc2nccnc12,-19.4
8,N#C[C@@H]1C[C@@H]2C[C@@H]2N1C(=O)[C@@H](N)C12CC3CC(CC(O)(C3)C1)C2 [Saxagliptin hydrochloride],5.2
9,CCC(=O)O[C@]1(C(=O)SCF)[C@H](C)C[C@H]2[C@@H]3C[C@H](F)C4=CC(=O)C=C[C@]4(C)[C@@]3(F)[C@@H](O)C[C@@]21C [Fluticasone propionate],8.18
10,COc1cc(Nc2c(C#N)cnc3cc(OCCCN4CCN(C)CC4)c(OC)cc23)c(Cl)cc1Cl [Bosutinib],-11.7
11,C[C@H]1C[C@@H]2[C@H]([C@@H](O)C[C@@]3(C)[C@H]2CC[C@]3(O)C(=O)CO)[C@@]2(C)C=CC(=O)C=C12 [Methylprednisolone],-4.72
12,OCCN(CCO)c1nc(N2CCCCC2)c2nc(N(CCO)CCO)nc(N3CCCCC3)c2n1 [Dipyridamole],-5.46
13,CC(=O)Oc1cc2c(s1)CCN(C(C(=O)C1CC1)c1ccccc1F)C2 (stereo not given) [Prasugrel],11.8
14,CC(=O)NC[C@H]1CN(c2ccc(N3CCOCC3)c(F)c2)C(=O)O1 [Linezolid],-1.07
15,CN(CCOc1ccc(CC2SC(=O)NC2=O)cc1)c1ccccn1 (stereo not given) [Rosiglitazone],7.42
16,CCOC(=O)c1ncn2c1CN(C)C(=O)c1cc(F)ccc1-2 [Flumazenil],11.9
17,CN1CC2c3ccccc3Oc3ccc(Cl)cc3C2C1 (stereo not given) [Asenapine maleate],40.8
18,O=C(O)C[C@H](O)C[C@H](O)/C=C/c1c(C2CC2)nc2ccccc2c1-c1ccc(F)cc1 [Pitavastatin calcium],-4.44
19,OCCOCCN1CCN(C2=Nc3ccccc3Sc3ccccc32)CC1 [Quetiapine hemifumarate],16.8
20,CN(CCOc1ccc(NS(C)(=O)=O)cc1)CCc1ccc(NS(C)(=O)=O)cc1 [Dofetilide],-9.09
